Screening results (PubChem BioAssay)
The list is not random: actives were taken first. Their share in the collection is about 27%.
CYP2C9 inh: blocks human cytochrome P450 2C9 | P11712 | CYP2C9 Supersomes, luciferin-H conversion, luminescence | inhibition, % at 5 µM | 20% of 96,000 active | AID 777;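 active = blocking of liver enzyme CYP2C9 beyond about 50% at 5 µM, limit read from the data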
Target sequence (P11712 whole entry, looked up): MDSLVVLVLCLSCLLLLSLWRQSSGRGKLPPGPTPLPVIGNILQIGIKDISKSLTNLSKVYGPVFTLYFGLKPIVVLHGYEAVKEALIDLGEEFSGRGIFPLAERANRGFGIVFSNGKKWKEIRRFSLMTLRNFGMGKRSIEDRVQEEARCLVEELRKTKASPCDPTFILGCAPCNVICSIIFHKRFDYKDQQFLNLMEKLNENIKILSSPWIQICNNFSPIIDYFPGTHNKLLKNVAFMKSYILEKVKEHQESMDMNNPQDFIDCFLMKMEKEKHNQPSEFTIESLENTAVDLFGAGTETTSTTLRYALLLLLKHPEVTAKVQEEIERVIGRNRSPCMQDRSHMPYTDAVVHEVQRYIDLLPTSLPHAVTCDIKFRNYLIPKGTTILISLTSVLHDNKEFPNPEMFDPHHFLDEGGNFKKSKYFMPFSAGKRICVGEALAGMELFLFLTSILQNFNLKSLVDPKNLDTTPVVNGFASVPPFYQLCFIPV
CYP2C19 inh: human CYP2C19 inhibition; P33261; CYP2C19 Supersomes, luciferin-H EGE luminescence, 30 min; inhibition, % at 5 µM; 21% of 96,000 active;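 active = CYP2C19 inhibition above a set limit at 5 µM in the primary screen, cut at about 50% in these data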
sEH inh: inhibitors of human soluble epoxide hydrolase; inhibition, % at 2 µM; AID 707; P34913; 0.34% of 91,000 active; recombinant human sEH enzymatic activity assay; in the data active = inhibition above about 80%
CYP2C9 activ: CYP2C9 (human) activation | P11712 | recombinant CYP2C9, luciferin-H conversion, luminescence; hits give high values; factor 1 = untreated enzyme, 0 = blocked | activation factor at 5 µM | 1.4% of 96,000 active;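 active = activation factor of 2 or more for CYP2C9 at a 5 µM dose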
sEH act: soluble epoxide hydrolase (human) activation | purified human sEH enzymatic activity, activator screen | activation, % at 2 µM | 0.04% of 91,000 active; in the data active = activation above about 37%
CYP2C19 activ: cytochrome P450 2C19 (human) activation | P33261 | recombinant CYP2C19, luciferin-H EGE luminescence; hits give high values; 0 = fully inhibited enzyme, 1 = untreated enzyme | activation factor at 5 µM | 96,000 tested, under 10 active | AID 1025;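 active = activation factor of at least 2 at 5 µM in the primary screen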
Numbers stand for hits; – = inactive; · = no result given.

SMILES	CYP2C9 inh	CYP2C19 inh	sEH inh	CYP2C9 activ	sEH act	CYP2C19 activ
Cc1ccc2nc(NC(=O)Cc3cccs3)sc2c1	–	–	–	–	–	–
COc1ccc(Cl)cc1N(CC(=O)Nc1ccc2c(c1)OCO2)S(C)(=O)=O	86	95	–	–	–	–
CCc1ccc(OCC(=O)N/N=C2\CC(=O)c3ccccc32)cc1	–	82	–	–	–	–
Cc1sc(NC(=O)c2ccco2)c(C(c2ccncc2)N2CCOCC2)c1C (stereo unspecified)	81	67	–	–	–	–
O=C(CN(CC1CCCO1)C(=O)CNS(=O)(=O)c1ccc(Cl)cc1)NCCc1ccccc1 (stereo unspecified)	–	–	–	–	–	–
COC(=O)C1=CN(Cc2cccs2)C=C(C(=O)OC)C1c1cccc(OC)c1OC	–	–	–	–	–	–
Cc1ccc(-n2c(SCc3ccc(C#N)cc3)nnc2-c2ccccn2)cc1	51	50	–	–	–	–
CCNS(=O)(=O)c1ccc2c3c(cccc13)C(=O)N2	–	69.6	–	–	–	–
O=C(NC1CCCC1)C(c1ccco1)N(Cc1ccccc1)C(=O)c1csnn1 (stereo unspecified)	–	71	–	–	–	–
CCCCN(Cc1ccccc1)S(=O)(=O)c1ccc2[nH]c(=O)oc2c1	–	76	–	–	–	–
CCCCCCCCNC(=O)C(CCC(=O)OCc1ccccc1)NC(C)=O (stereo unspecified)	–	74.6	–	–	–	–
Cc1ccc2nc(NC3=NCN(C4CCCCC4)CN3)nc(C)c2c1	–	–	·	–	·	–
O=C(COC(=O)c1ccccc1)NCc1ccco1	–	–	–	–	–	–
COc1ccc(NC(=O)C2CCCN2C(=O)OCc2ccccc2)c(OC)c1 (stereo unspecified)	–	–	·	–	·	–
Cc1ccc(S(=O)(=O)N2CCN(c3nc(C)c4c(c3C#N)CC(C)(C)OC4)CC2)cc1	83.0	76.7	·	–	·	–
Cn1c(C(=O)OC(C(=O)NC2CCCCC2)c2cccnc2)cc2sccc21 (stereo unspecified)	74.4	95.9	–	–	–	–
CC(C)(C)c1ccc(S(=O)(=O)Nc2cccnc2)cc1	–	62	–	–	–	–
COC(=O)c1nn(-c2ccc3c(c2)CCN3C(C)=O)cc1O	–	68	–	–	–	–
CC(C)n1c(NCc2nc3ccccc3n2C)nc2ccccc21	53.8	84.3	–	–	–	–
CCS(=O)(=O)N1CCCC(C(=O)NC2CCC(C)CC2)C1 (stereo unspecified)	–	–	–	–	–	–
COC(=O)c1ccccc1NC(=O)CSc1nc(-c2ccco2)cc(C(F)(F)F)n1	–	–	·	–	·	–
COc1ccc(CCN(C(=O)c2ccc(F)cc2)C2=CC3CCC(C2)N3C)cc1OC (stereo unspecified)	–	–	·	–	·	–
CCCCC(=O)c1ccc(O)cc1	–	–	–	2.2	–	–
Cc1csc2ncc(C(=O)N3CCc4ccccc43)c(=O)n12	·	·	–	·	–	·
CC(C)(C)NC(=O)c1cc(F)c(F)cc1Cl	–	–	–	–	–	–
SMILES	CYP2C9 inh	CYP2C19 inh	sEH inh	CYP2C9 activ	sEH act	CYP2C19 activ
Cc1cccc2cc(COC(=O)C(C)C)c(=O)[nH]c12	–	–	·	–	·	–
COc1cc(CNc2ccccc2SC)ccc1O	–	87	–	–	–	–
Nc1ccc2c(c1)C(=O)C(=O)c1ccccc1-2	87	98	–	–	–	–
CCCN(CCC)C(=O)CSc1nc2ccccc2c(=O)n1C1CCCC1	65	–	–	–	–	–
COc1ccc(CNC(=O)C(C)OC(=O)c2cccn2C)cc1 (stereo unspecified)	–	78.1	·	–	·	–
Cc1ccc(C2=N/C(=C\N3CCCCC3)C(=O)O2)cc1	66	84	–	–	–	–
Cc1ccc(-n2nc3c(c2NC(=O)c2ccccc2Br)CS(=O)C3)cc1 (stereo unspecified)	–	–	–	–	–	–
CC1Cc2nc(SCC(N)=O)n(C)c(=O)c2S1 (stereo unspecified)	–	–	·	–	·	–
COc1cccc(C(=O)CN(C(=O)c2ccc(Cl)c(Cl)c2)N2C(=O)c3ccccc3C2=O)c1	–	–	–	–	–	–
COc1ccc(-c2nnn(CC(=O)NCc3ccccc3)n2)cc1OC	·	·	–	·	–	·
O=C(Nc1nc(=O)c2ccccc2s1)c1ccc(Cl)cc1	–	62	–	–	–	–
O=C(O)c1ccc(COCC(F)(F)C(F)F)o1	–	–	–	–	–	–
O=c1ccc2c(o1)/C(=C/C=C(Cl)Cl)CCC2	–	–	·	–	·	–
O=C1/C(=C\c2ccccn2)SC(=S)N1Nc1ncc(C(F)(F)F)cc1Cl	–	65	–	–	–	–
CC1CN(C(=O)CSc2nnc(-c3ccc(Cl)cc3)n2C)CC(C)O1 (stereo unspecified)	–	–	–	–	–	–
CC1CCN(S(=O)(=O)c2ccc(C(=O)NCc3ccc4c(c3)OCO4)cc2)CC1	–	–	–	–	–	–
Cc1ccc(OCc2nn3c(-c4ccco4)nnc3s2)cc1	–	–	–	–	–	–
CCn1c(=O)c([N+](=O)[O-])c(NCCc2ccccc2)c2ccccc21	–	–	–	–	–	–
COc1cccc(-n2nnnc2SCC(=O)Nc2nc3c(s2)CCCC3)c1	·	·	–	·	–	·
COC(=O)c1c(NC(=O)CSc2nnc(-c3ccco3)n2C)sc(C)c1C	·	·	–	·	–	·
O=C1c2ccccc2NC(c2ccc3c(c2)OCCO3)N1c1ccc2c(c1)OCCO2 (stereo unspecified)	94	79	·	–	·	–
O=C(OCc1nnc(-c2ccccc2)o1)c1cc(=O)c2ccccc2o1	–	–	–	–	–	–
COc1ccc(C(C)=O)cc1CN1C(=O)C(C)N(c2ccc(C)cc2)C1=O (stereo unspecified)	84.4	81.8	–	–	–	–
Cc1cc(Nc2nc3ccccc3nc2Cl)n(-c2ccccc2C)n1	–	89.0	–	–	–	–
COc1cc(NS(=O)(=O)c2ccc(OC)c(C)c2C)c(OC)cc1Cl	99.2	99.1	–	–	–	–
SMILES	CYP2C9 inh	CYP2C19 inh	sEH inh	CYP2C9 activ	sEH act	CYP2C19 activ
N/C(=N\S(=O)(=O)c1cccs1)c1ccccc1	–	92	–	–	–	–
Cc1ccc(SCc2[nH]nc3c2C2(C(=O)Nc4ccc([N+](=O)[O-])cc42)C(C#N)=C(N)O3)cc1 (stereo unspecified)	52	–	–	–	–	–
N#Cc1c(-c2ccco2)cc(C2CC2)nc1N	–	63	–	–	–	–
CCOc1ccc(CCNC(=O)C2CCN(S(=O)(=O)N3CCOCC3)CC2)cc1OCC	–	–	–	–	–	–
CCOC(=O)Cc1csc(NC(=O)c2c(-c3c(F)cccc3Cl)noc2C)n1	70	51	–	–	–	–
c1ccc2c(c1)c1ccccc1n1c(-c3ccc4c(c3)OCO4)nnc21	–	–	–	–	–	–
C=CCNC(NC(=O)c1ccccc1)(C(=O)OCC)C(F)(F)F (stereo unspecified)	–	63.6	–	–	–	–
Cc1cccc(N(CC(=O)NCc2ccco2)C(=O)CCC(=O)Nc2ccccn2)c1	–	57.9	·	–	·	–
